Source: publication PMC5540273 (PLoS ONE, 2017)

Columns and labels:
Conditions in all cases: concentration: 1 μM, replicates: in singlicate; n = 1
FGFR1 = test system: FGFR1
FGFR2 = test system: FGFR2
FGFR3 = test system: FGFR3
FGFR4 = test system: FGFR4
FGR = test system: FGR
FLT1 = test system: FLT1
FLT3-autoinhibited = test system: FLT3-autoinhibited
FLT3 = test system: FLT3
FLT4 = test system: FLT4
FRK = test system: FRK
FYN = test system: FYN
GAK = test system: GAK
GCN2(Kin.Dom.2,S808G) = test system: T1, GCN2(Kin.Dom.2,S808G)
T1 construct: gene EIF2AK4

GRK1 = test system: GRK1
GRK2 = test system: T2, GRK2
T2 construct: gene ADRBK1

GRK3 = test system: T3, GRK3
T3 construct: gene ADRBK2

GRK4 = test system: GRK4
GRK7 = test system: GRK7
GSK3A = test system: GSK3A
GSK3B = test system: GSK3B
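Also: KINOMEscan kinase panel screen.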

COc1cc(Nc2nccc(N3CCC(NS(=O)(=O)c4ccc(NC(C)=O)cc4)CC3)n2)cc(OC)c1OC [GSK1379825]
%Inh (FGFR1): 17% | %Inh (FGFR2): 71% | %Inh (FGFR3): 59% | %Inh (FGFR4): 69% | %Inh (FGR): 50% | %Inh (FLT1): 53% | %Inh (FLT3-autoinhibited): 73% | %Inh (FLT3): 92% | %Inh (FLT4): 71% | %Inh (FRK): 35% | %Inh (FYN): 67% | %Inh (GAK): 44% | %Inh (GCN2(Kin.Dom.2,S808G)): 0% | %Inh (GRK1): 0% | %Inh (GRK2): 62% | %Inh (GRK3): 44% | %Inh (GRK4): 0% | %Inh (GRK7): 0% | %Inh (GSK3A): 0% | %Inh (GSK3B): 10%

COC(=O)Nc1nc2cc(Oc3ccc(NC(=O)Nc4cccc(SC)c4)cc3)ccc2[nH]1.Cl [GW697999]
%Inh (FGFR1): 11% | %Inh (FGFR2): 5% | %Inh (FGFR3): 0% | %Inh (FGFR4): 0% | %Inh (FGR): 47% | %Inh (FLT1): 98.9% | %Inh (FLT3-autoinhibited): 22% | %Inh (FLT3): 99.3% | %Inh (FLT4): 86% | %Inh (FRK): 48% | %Inh (FYN): 19% | %Inh (GAK): 21% | %Inh (GCN2(Kin.Dom.2,S808G)): 9% | %Inh (GRK1): 0% | %Inh (GRK2): 0% | %Inh (GRK3): 57% | %Inh (GRK4): 0% | %Inh (GRK7): 0% | %Inh (GSK3A): 0% | %Inh (GSK3B): 0%

CN(c1ccc(NC(=O)Nc2cccc(Cl)c2)cc1)c1ccnc(N)n1.Cl [GW830707]
%Inh (FGFR1): 9% | %Inh (FGFR2): 0% | %Inh (FGFR3): 0% | %Inh (FGFR4): 7% | %Inh (FGR): 4% | %Inh (FLT1): 97.1% | %Inh (FLT3-autoinhibited): 56% | %Inh (FLT3): 97.6% | %Inh (FLT4): 60% | %Inh (FRK): 49% | %Inh (FYN): 10% | %Inh (GAK): 10% | %Inh (GCN2(Kin.Dom.2,S808G)): 0% | %Inh (GRK1): 0% | %Inh (GRK2): 0% | %Inh (GRK3): 1% | %Inh (GRK4): 0% | %Inh (GRK7): 1% | %Inh (GSK3A): 17% | %Inh (GSK3B): 1%

CNc1nccc(-c2ccc3c(N)n[nH]c3c2)n1 [GSK2206003]
%Inh (FGFR1): 41% | %Inh (FGFR2): 5% | %Inh (FGFR3): 11% | %Inh (FGFR4): 2% | %Inh (FGR): 29% | %Inh (FLT1): 49% | %Inh (FLT3-autoinhibited): 14% | %Inh (FLT3): 50% | %Inh (FLT4): 5% | %Inh (FRK): 6% | %Inh (FYN): 17% | %Inh (GAK): 69% | %Inh (GCN2(Kin.Dom.2,S808G)): 0% | %Inh (GRK1): 0% | %Inh (GRK2): 15% | %Inh (GRK3): 23% | %Inh (GRK4): 46% | %Inh (GRK7): 14% | %Inh (GSK3A): 14% | %Inh (GSK3B): 0%

CN(C)CCOc1ccc(-c2cc(-c3ccc(Cl)c(O)c3)c(-c3ccncc3)[nH]2)cc1.Cl.Cl [SB-684387]
%Inh (FGFR1): 0% | %Inh (FGFR2): 1% | %Inh (FGFR3): 30% | %Inh (FGFR4): 15% | %Inh (FGR): 73% | %Inh (FLT1): 0% | %Inh (FLT3-autoinhibited): 17% | %Inh (FLT3): 0% | %Inh (FLT4): 1% | %Inh (FRK): 82% | %Inh (FYN): 78% | %Inh (GAK): 42% | %Inh (GCN2(Kin.Dom.2,S808G)): 0% | %Inh (GRK1): 43% | %Inh (GRK2): 0% | %Inh (GRK3): 21% | %Inh (GRK4): 0% | %Inh (GRK7): 17% | %Inh (GSK3A): 41% | %Inh (GSK3B): 10%
